Values joined by “and” are separate entries in the source; they are usually repeats but may differ in a detail not shown here. Equal entries are not always repeated. In all, about 360,000 compounds went through this assay and about 2,400 (0.67%) were called active. Shown is part of a subset that was picked to be rich in actives. Values without a mark were called inactive.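 Rule for the calls: active = inhibition above about 55% (limit read from the data); inconclusive = no clear call, values can overlap the other calls; inactive = the rest.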

As usually defined, the inhibition is the drop in the measured response relative to a control, in per cent.

The assay can be described thus: LAMP-1 surface exposure blockers, TALL-104 cells – cell-based, flow cytometry, MLPCN library, primary screen (AID 651702). The conditions noted are these: TALL-104 LAMP-1 surface exposure, at 10 µM, active compounds read high, cells stimulated with thapsigargin and PMA. On the technique in general: Flow cytometry measures light scatter and fluorescence of single cells or particles in a stream.
Regarding `COc1ccc(-c2oc3ncn(Cc4ccco4)c(=N)c3c2-c2ccc(OC)cc2)cc1`, the inhibition was 24.9%.

Regarding `COCCn1c(C)cc(C(=O)COC(=O)/C=C/c2cccc(OC)c2)c1C`, the inhibition is -3.8%.

As for `Brc1cc(Br)c(Oc2cc(Br)c(Br)cc2Br)cc1Br`, the inhibition is 0.4%.

Turning to `COc1ccc(S(=O)(=O)N(C)C[C@@H]2Oc3ccc(NS(=O)(=O)c4cn(C)cn4)cc3C(=O)N([C@@H](C)CO)C[C@@H]2C)cc1`, the inhibition was -0.8%.

`O=[N+]([O-])/C=C/c1ccc2c(ccn2Cc2ccccc2)c1`: the inhibition is 79.9% (active).

As to `CCOC(=O)C1(CCOc2ccccc2)CCN(Cc2ccc(C#CCCO)cc2)CC1`, the inhibition is 55.8% (active).

On to `Cc1ccc(NC(=O)Nc2cc(-c3ccccc3)nn2C)cc1Cl`, for which the inhibition was 3%.

On to `COc1ccccc1N1CCN(c2nc(C)cc(=O)[nH]2)CC1`, for which the inhibition was 0.2%.

For the molecule `CSCCC(C(=O)NC(C)(C)C)n1c(-c2ccccc2)nc2ccccc21` (stereo not given), the inhibition was -0.9%.

For the molecule `CC(C)N1C(=O)c2ccccc2NC(=O)C1C(=O)NCc1cccs1` (stereo not given), the inhibition is 16.2%.

Regarding `O=C(NC(=O)c1ccccc1N1CCCCC1)Nc1ccc(Br)cc1`, the inhibition is 84.6% (active).

In the case of `CCOC(=O)C1(C)CCCN(C(=O)c2cccc(Cl)c2)C1` (stereo not given), the inhibition is 1.7%.

As to `COc1ccc(CCNC(=O)COC(=O)c2cc(=O)c3ccccc3o2)cc1`, the inhibition is -2.7%.

As to `Nc1c(C(=O)c2cccs2)sc2nsc(SCCN3CCCCC3)c12`, the inhibition is 94.6% (active).

Take `CN(c1ccccc1)S(=O)(=O)c1ccc(C(=O)NCCc2ccccc2)cc1`: the inhibition is 70.8% (active).

For the molecule `O=C(CC1C(=O)NCCN1Cc1ccc(-c2ccccc2)cc1)NCC1CCOCC1` (stereo not given), the inhibition was 1.1%.

For `COc1ccccc1CCNC(=O)c1c(C)nn(CC(C)C)c1Cl`, the inhibition is -1.6%.

Consider `CC(O)CN(Cc1ccc(Cl)cc1)CC(C)O` (stereo not given), for which the inhibition is 0.5%.

For `CCc1cc(C(=O)N(CC)CC(=O)Nc2c(F)cccc2F)sc1C`, the inhibition is 18.1%.

For `CCOc1cc(/C=N/NC(=O)c2c(C)nc3ccc(Cl)cn23)ccc1O`, the inhibition is 3.8%.

For the molecule `COc1cc(NC(=O)c2ccccc2)c(OC)cc1NC(=O)Cc1ccccc1`, the inhibition is 0%.

Regarding `Cc1ccc(S(=O)(=O)N2CCC(=O)N([C@H](COCc3ccccc3)C(C)C)CC2)cc1`, the inhibition was -7.5%.

With `COc1cccc(CN(C)CC(O)COC(c2ccccc2)c2ccccc2C)c1` (stereo not given), the inhibition was 60.5% (active).

Regarding `COc1ccc(NC(=O)C2=CC(c3ccc(OC)c(OC)c3)=NS(=O)(=O)N2C)cc1`, the inhibition was -5.8%.

For the molecule `COc1ccc2c(c1)c(C(=O)N/N=C/c1cccs1)c(C)n2C`, the inhibition is 0.8%.

For `COc1ccc(CC(NC(C)=O)C(=O)NC2CCN(C(=O)c3ccc(Cl)cc3)CC2)cc1` (stereo not given), the inhibition was -6.3%.

On to `CCc1ccc(Nc2n[n+](-c3ccccc3)c(-c3cccc(Cl)c3Cl)s2)cc1`, for which the inhibition is 5.9%.

As to `COc1cccc2oc(CCc3ccccc3)cc(=O)c12`, the inhibition was -4.5%.

`CC1CCC(CN2CCN=C2N(C)C)CC1` (stereo not given): the inhibition was 8.2%.

Turning to `COc1ccc(-c2c(C#Cc3ccccc3)c3ccccc3n2C)cc1`, the inhibition is -3.3%.

With `COc1ccc(C)cc1Nc1n[n+](-c2ccccc2)c(-c2cccc(Cl)c2Cl)s1`, the inhibition is 93.6% (active).

Take `COc1ccc(CCNC(=O)CN(c2ccccc2)S(C)(=O)=O)cc1`: the inhibition is 10.8%.

Turning to `O=S(=O)(Nc1ccc(OC(F)(F)F)cc1)c1cccc2nonc12`, the inhibition is -6.5%.

Consider `Cc1ccccc1CN1C[C@@H]2C[C@@H](c3ccc4nsnc4c3)N3CCC[C@@]23C1=O`, for which the inhibition was -2.3%.

For `O=C(CCS(=O)(=O)c1ccccc1)NC1CCCC1`, the inhibition was -1.3%.

On to `Cc1nc(-c2ccc(Cl)cc2)sc1C1(C)CC(c2ccccc2F)=NO1` (stereo not given), for which the inhibition was 5.5%.

Turning to `COc1ccc(C2OC(CCc3ccccc3)Cc3[nH]c(=S)[nH]c(=O)c32)cc1` (stereo not given), the inhibition is -3%.

As for `COc1cc(C(=O)NCc2nnc(SCC(=O)Nc3nc4ccc(C)cc4s3)o2)cc(OC)c1OC`, the inhibition was -6.4%.

Regarding `CCOC(=O)N1CCC(Nc2c(NCCN3CCN(c4cccc(Cl)c4)CC3)c(=O)c2=O)CC1`, the inhibition is 1.5%.

Take `C=CCn1c(SCc2ccc(Cl)c(Cl)c2)nnc1C(CO)NC(=O)c1ccc(OC)cc1` (stereo not given): the inhibition was 0.1%.

For `COc1c(C)cc(C(=O)C2CCCN(S(=O)(=O)c3c(C)noc3C)C2)cc1C` (stereo not given), the inhibition is -1.1%.

As to `O=C(O)C1CCN(c2ccc([N+](=O)[O-])cc2[N+](=O)[O-])CC1`, the inhibition is -1.4%.

`NS(=O)(=O)c1ccc(CCNC(=O)CCCn2c(SCC(=O)N3CCCC3)nc3ccsc3c2=O)cc1`: the inhibition was -2.5%.

Regarding `COc1ccccc1N1CCN(c2ncnc3sc(C)c(-c4ccccc4)c23)CC1`, the inhibition was 57.5% (active).

As for `CCCCC(CC)CNCc1cccn1CCN1CCOCC1` (stereo not given), the inhibition was 19.8%.

As for `CCCC(=O)Nc1nc2ccc(NC(=O)c3c(F)c(F)c(OC)c(F)c3F)cc2s1`, the inhibition is 68.7% (active).

As for `CCOc1cc(/C=N/NC(=O)CN2CCCCC2)ccc1O`, the inhibition is 3.8%.

Take `COCCNc1nc(Nc2ccccc2Cl)c2sc(-c3ccccc3)cc2n1`: the inhibition was 47.2%.

As to `Cc1cccc(C(=O)NNC(=O)CSc2nnc(C(C)C)n2C)c1`, the inhibition is -2.9%.

Take `Cc1cccn2c(CNCC(C)Oc3cccnc3)c(C(=O)N3CCOCC3)nc12` (stereo not given): the inhibition is -5%.

As for `CN(C)C(CNC(=O)c1ccc(OCc2cn3ccccc3n2)cc1)c1ccco1` (stereo not given), the inhibition was -4.3%.

For the molecule `Cc1ccccc1NC(=S)N(CCCN1CCOCC1)Cc1cccs1`, the inhibition is 5.8%.

Regarding `O=C(O[C@@H]1[C@H](Cc2ccccc2)NS(=O)(=O)[C@H]2C[C@@H]3C=C[C@]12O3)c1ccccc1Br`, the inhibition is -3.7%.

For the molecule `CC(CCc1ccccc1)NC(=O)COC(=O)c1ccc(F)cc1` (stereo not given), the inhibition was 6%.

For the molecule `COc1cc(OC)cc(-c2c(-c3ccc(F)cc3)c3cc(-c4ccc5cc[nH]c5c4)ccc3n2C)c1`, the inhibition is -0.5%.

On to `CC(C)CC(=O)Nc1cc(C(F)(F)F)ccc1N1CCOCC1`, for which the inhibition is -2.5%.

As for `O=C(NCC1CCCO1)C1CCN(C2CCN(C(=O)C3CCCCC3)CC2)CC1` (stereo not given), the inhibition was 1.8%.

For the molecule `N#Cc1ccc(C(C(=O)NCc2ccccc2)n2c(=O)c(-c3ccco3)nc3ccccc32)cc1` (stereo not given), the inhibition was 1.3%.

Turning to `O=S(=O)(N/N=C\c1cccn1-c1ccccc1)c1ccc2ccccc2c1`, the inhibition is -0.4%.

In the case of `O=C(Cn1nnc(-c2ccc(CN3CCOCC3)cc2)n1)NC1CCCCC1`, the inhibition was -4.2%.

For `CCOC(=O)CCCNC(=O)CN1C(=O)NC(CCc2ccccc2)C1=O` (stereo not given), the inhibition is -0.3%.

In the case of `CCN(CC)S(=O)(=O)c1ccc(NC(=O)CN(c2cccc(F)c2)S(C)(=O)=O)cc1`, the inhibition was -6%.

As for `COCCNC(=O)C(c1ccc(O)cc1)N(C(=O)CCC(=O)Nc1nccs1)c1ccc(C)cc1` (stereo not given), the inhibition was -4.4%.

Take `CCOc1ccc(CN2CCN(Cc3c[nH]c4ccccc34)CC2)cc1`: the inhibition was 35.2%.

On to `CN(C(=O)CN1CCN(c2cc(-c3ccc(OCc4ccccc4)cc3)ncn2)CC1)c1ccccc1`, for which the inhibition was -3.7%.

As to `Brc1ccccc1C1Nc2cccc3cccc(c23)N1`, the inhibition is 72.2% (active).

`CCc1ccc(NC(=O)CS(=O)CC(=O)NCCCc2ccccc2)cc1` (stereo not given): the inhibition was -1.4%.

With `COc1ccc(C2CC(c3cccs3)=NN2c2nc(C)c(C(C)=O)s2)cc1OC` (stereo not given), the inhibition is 87.5% (active).

As to `Cc1noc(C)c1COC(=O)Cn1c(C)nc2ccccc21`, the inhibition is -0.2%.

With `COc1cccc(CNc2nc(NCc3ccccc3OC)nc3ccsc23)c1`, the inhibition is 73.8% (active).

`O=C(Cn1c[n+](CC(=O)c2ccc([N+](=O)[O-])cc2)cn1)c1ccc([N+](=O)[O-])cc1`: the inhibition is 0.3% and 0%.

As for `O=C(NCc1ccccc1)c1onc(CSc2nc3ccccc3[nH]2)c1C(=O)NCc1ccccc1`, the inhibition was -2.7%.

`CCOc1ccc(N2C(=O)/C(=C/c3ccc(C)o3)N(C)C2=S)cc1`: the inhibition is 76.4% (active).

For the molecule `COc1ccc(-c2csc(Nc3ccc(O)cc3)n2)cc1`, the inhibition was 67.8% (active).

For `COc1ccc(-c2cc(NC=O)c3ncc(-c4ccccc4)n3c2)cc1OC`, the inhibition was 81.8% (active).

As to `Cn1cnc(S(=O)(=O)Nc2ccc3c(c2)OCCO3)c1`, the inhibition was 5.9%.

On to `Cc1nn(-c2ncc(C(F)(F)F)cc2Cl)c(=O)n1-c1ccccc1`, for which the inhibition is -0.5%.

For the molecule `CCOc1cnc(-c2c(-c3ccccc3Cl)noc2C)o1`, the inhibition is 1.2%.

As to `COc1ccc(NC(=O)C(C)SCc2ccccc2)cc1` (stereo not given), the inhibition is -0.5%.

For the molecule `CC(=O)NCC(=O)N(Cc1ccco1)C1(C(=O)NC2CCCC2)CCCCC1`, the inhibition was 4.1%.

Take `CN(c1ccccc1)S(=O)(=O)c1ccc(NC(=O)COc2ccccc2)cc1`: the inhibition was 16.3%.

Turning to `COc1ccc(CC(N)c2csc(NC(=O)Cc3ccccc3)n2)cc1` (stereo not given), the inhibition was -2.9%.

Consider `O=C(NCc1ccccc1)C(c1ccccc1)N(C(=O)c1csnn1)c1ccc(F)cc1` (stereo not given), for which the inhibition was 56.4% (active).

For `COc1cc(Br)c(-c2sc(Nc3ccccc3)n[n+]2-c2ccccc2)cc1OC`, the inhibition was -3.6%.

In the case of `Cc1cccc(CNC(=O)c2sc(=O)n(Cc3ccccc3C)c2C)c1`, the inhibition was -3.5%.

As for `Cc1nc2nc(SCC(=O)c3ccccc3)[nH]c2cc1Br`, the inhibition is -2.1%.

With `COc1ccc(OC)c(NC(=O)CN(C)CCOc2ccc(Br)cc2)c1`, the inhibition was 93.7% (active).

In the case of `CCc1ccccc1N(CC(=O)NCCSCc1ccco1)S(C)(=O)=O`, the inhibition is -0.4%.

With `Cn1c(=O)c2c(n(Cc3ccccc3)c1=O)NC(=O)C2CC(=O)N1CCc2ccccc2C1` (stereo not given), the inhibition is 5.7%.

For `CCOC(=O)C1=C(C)N(C[C@@H]2CC[C@@H](Cc3ccc(-c4ccccc4)cc3)O2)C(=O)NC1c1ccc([N+](=O)[O-])cc1` (stereo not given in full), the inhibition is 1.6%.

(Values after PubChem BioAssay AID651702 (NMMLSC, 2012).)
